Screens (PubChem BioAssay)
Arbovirus inh – arbovirus infection inhibition; arbovirus infection cell-based antiviral screen; inhibition, % at 10 µM; 200,000 tested, 0.37% active; AID 1251; in the data active means inhibition above about 30%
Hck Nef HTS – human Hck-Nef kinase inhibition | Recombinant Hck-YEEI plus Nef, Z-Lyte FRET kinase assay | inhibition, % at 20 µM | 220,000 tested, 0.68% active;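 active means Hck-Nef kinase inhibition above about 50%, limit read from the data; inactive means inhibition below that limit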
Target sequence (P08631 whole entry, looked up): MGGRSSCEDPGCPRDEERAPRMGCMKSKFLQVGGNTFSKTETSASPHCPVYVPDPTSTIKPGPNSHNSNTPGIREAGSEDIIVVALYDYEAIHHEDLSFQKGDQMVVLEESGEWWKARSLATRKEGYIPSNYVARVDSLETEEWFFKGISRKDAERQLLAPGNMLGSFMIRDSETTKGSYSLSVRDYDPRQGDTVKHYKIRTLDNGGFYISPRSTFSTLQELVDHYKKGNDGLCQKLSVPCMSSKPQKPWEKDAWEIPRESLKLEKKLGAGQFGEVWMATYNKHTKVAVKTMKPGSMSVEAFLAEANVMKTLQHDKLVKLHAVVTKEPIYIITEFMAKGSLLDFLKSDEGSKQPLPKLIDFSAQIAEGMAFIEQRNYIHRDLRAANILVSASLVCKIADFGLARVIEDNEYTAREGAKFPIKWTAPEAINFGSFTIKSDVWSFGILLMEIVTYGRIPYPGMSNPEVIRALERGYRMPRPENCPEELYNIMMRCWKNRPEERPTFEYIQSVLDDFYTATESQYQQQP
PGE2 EP2 inh – EP2 receptor (human) inhibition. C6 glioma cells expressing human EP2, cAMP TR-FRET; cells stimulated with saturating PGE2. P43116. inhibition, % at 25 µM. 260,000 tested, 0.52% active;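 active means percent inhibition above 40 after rounding to a whole number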;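 further: rat C6 glioma host cells with rolipram phosphodiesterase inhibitor present; the protocol text gives 20 µM as final concentration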
p97 inhibitor – inhibitors of human p97 ATPase; P55072; AID 1481; inhibition, % at 8 µM; recombinant p97 ATPase, Kinase-Glo ATP luminescence, 3 h; 220,000 tested, 0.42% active; in the data active means inhibition above about 15%
EP2 mod – EP2 receptor (human) modulation; EP2-expressing cells, cAMP HTRF FRET, PGE2 co-stimulation; AID 940; 260,000 tested, 0.83% active; induction, % at 25 µM;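 active means compounds whose cAMP rise, as percent of the full-agonist control response, exceeds 60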;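 further: rat C6 glioma line stably carrying human EP2 under a CMV promoter; the protocol text gives 20 µM as final concentration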
Hck Nef conf – Hck-Nef kinase inhibition, confirmation | 1,300 tested, 28% active | calls only at 10 µM | shares compounds with Hck Nef HTS | Recombinant Hck-YEEI:Nef, Z-Lyte FRET kinase assay;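 active means average inhibition of at least 50%, with Z-scores no higher than 3 in both the phospho-tyrosine peptide and fluorescence counterscreens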
Of the large screens only hits and unclear results are named; the others gave an inactive call (follow-up assays come after a bar, where shown). This is a sample that favours compounds with a hit; in the whole collection about 2.4% have one here.

COc1cccc(N=c2oc3ccccc3cc2-c2nc3ccccc3[nH]2)c1	none
C[C@H](CCC(=O)O)[C@H]1CC[C@H]2[C@@H]3CC[C@@H]4C[C@H](O)CC[C@]4(C)[C@H]3C[C@H](O)[C@]12C	none (no result: Arbovirus inh, Hck Nef HTS, p97 inhibitor, EP2 mod)
COCCNC(=O)C1CC(c2ccc(Cl)c(Cl)c2)=NO1 (stereo unspecified)	none (no result: Arbovirus inh, Hck Nef HTS, p97 inhibitor)
OC(CN1CCC2(CC1)CC(O)c1cc(F)ccc1O2)c1ccc2ccccc2c1 (stereo unspecified)	none (no result: Arbovirus inh, Hck Nef HTS, p97 inhibitor)
Cc1ccc(NC(=O)COC(=O)c2cccnc2)cc1C	none (no result: Arbovirus inh, Hck Nef HTS, p97 inhibitor)
COc1cccc(N=c2oc3ccc(OC)cc3cc2-c2nc3ccccc3[nH]2)c1	Hck Nef HTS 99 | Hck Nef conf active
CCN1CCCc2cc(CN(CCN3CCOCC3)C(=S)Nc3ccc(OC)c(OC)c3)ccc21	Hck Nef HTS 52 | Hck Nef conf inactive
CCOc1ccc(NC(=S)N2CCN(CCN3C(=O)c4cccc5cccc(c45)C3=O)CC2)cc1	none
CN1C(=O)CC(Nc2cccc3cccc(N)c23)C1=O (stereo unspecified)	none
CCCCn1c(NC(=O)CC)c(C#N)c2nc3ccccc3nc21	none
O=C(COC(=O)c1cccc(N2C(=O)c3ccccc3C2=O)c1)Nc1ccccc1	none
O=C(O)CCCC(=O)Nc1nc2n(n1)C(c1ccc(F)cc1)CC(c1ccc(Cl)cc1)N2 (stereo unspecified)	Arbovirus inh 39
COc1cc(NC(=O)c2cnn3c(C(F)F)cc(C4CC4)nc23)c(OC)cc1Cl	none
COc1ccc(OC)c(NC(=O)C(=O)N/N=C/c2ccccc2[N+](=O)[O-])c1	none
O=C(Nc1ccccc1Cl)N1CCC(c2nc3ccccc3s2)CC1	none (no result: Arbovirus inh, Hck Nef HTS, p97 inhibitor)
COc1cc(/C=C/C(=O)Nc2cc(C(F)(F)F)ccc2Cl)cc(OC)c1OC	none
CCc1c(O)nc(SCC(=O)Nc2cccc(F)c2)[nH]c1=O	none (no result: Arbovirus inh, Hck Nef HTS, p97 inhibitor)
Cc1cc2cc(C)c3nnc(SCC(=O)N4CCCC(C)C4)n3c2cc1C (stereo unspecified)	none (no result: Arbovirus inh, Hck Nef HTS, p97 inhibitor)
CC(C)CCCC(C)[C@H]1CCC2C3CC=C4C[C@@H](O)CC[C@]4(C)C3CC[C@@]21C (stereo partly specified)	none (no result: Arbovirus inh, Hck Nef HTS, p97 inhibitor)
COc1ccc(C(=O)CSc2nnc(-c3ccoc3C)n2Cc2ccco2)cc1	none (no result: Arbovirus inh, Hck Nef HTS, p97 inhibitor)
O=C(O)c1ccccc1/C=N/NC(=O)c1cc(-c2ccco2)nc2ccccc12	Hck Nef HTS 71 (no result: Arbovirus inh) | Hck Nef conf active
N#Cc1cccc(NC(=O)COC(=O)c2cccc(N3C(=O)c4ccccc4C3=O)c2)c1	Hck Nef HTS 56 | Hck Nef conf inactive
Cc1cc2c(n1-c1ccc(Br)cc1)CC(C)(C)CC2=O	Hck Nef HTS 99 | Hck Nef conf inactive
CCN1CCCc2cc(CN(CCN3CCOCC3)C(=S)Nc3ccccc3C)ccc21	Hck Nef HTS 57 | Hck Nef conf inactive
COc1ccc(N2CC(C(=O)OCC(=O)Nc3cccc(Cl)c3C)CC2=O)cc1 (stereo unspecified)	none (no result: Arbovirus inh, Hck Nef HTS, p97 inhibitor)
Nc1ccc(N2CCCC2)c2nonc12	none (no result: Arbovirus inh, Hck Nef HTS, p97 inhibitor)
CCCCC(CC)Cn1c2nc3ccccc3nc2c2c(=N)oc(C)nc21 (stereo unspecified)	Hck Nef HTS 57 (no result: PGE2 EP2 inh) | Hck Nef conf inactive
COc1cc(Nc2ncnc(N)n2)cc(OC)c1	Hck Nef HTS 62 (no result: Arbovirus inh) | Hck Nef conf active
CC1=CC(=O)c2ccccc2C1=O	PGE2 EP2 inh 46
NC(=S)N/N=C/c1coc2ccc(Cl)cc2c1=O	Hck Nef HTS 66 | Hck Nef conf active
Cc1ccc(-c2nc3ccccc3s2)cc1NC(=O)c1cc(-n2cnnc2)ccc1Cl	Hck Nef HTS 91 | Hck Nef conf inactive
NC(N)=NC(N)=Nc1c(F)c(F)c(F)c(F)c1F	PGE2 EP2 inh 64 (no result: Arbovirus inh, Hck Nef HTS, p97 inhibitor)
COc1ccc(CCn2c(=S)[nH]c3cc(C(=O)NCc4ccco4)ccc3c2=O)cc1OC	Hck Nef HTS 75 (no result: PGE2 EP2 inh) | Hck Nef conf active
COc1ccc2nc3cc(Cl)ccc3c(C#N)c2c1	none (no result: Arbovirus inh)
CC(=O)OC1c2c(ccc3ccc(=O)oc23)OC(C)(C)C1OC(=O)CC(C)C (stereo unspecified)	none (no result: PGE2 EP2 inh)
Cc1ccc2occ(/C=N/NC(=O)[C@@H](N)Cc3ccccc3)c(=O)c2c1	Hck Nef HTS 80 (no result: Arbovirus inh) | Hck Nef conf active
Cc1cc(/C=C2/NC(=O)NC2=O)c(C)n1-c1ccc(N2CCOCC2)cc1	none
CCOC(=O)c1c(N)nn(C(=O)c2ccccc2F)c1-c1ccc(OC)cc1	none
O=C(c1cnn(C(=O)COc2ccc(Cl)cc2)c1)c1ccccc1O	Hck Nef HTS 50 | Hck Nef conf active
CCC12CN3CC(CC)(CN(C1)C3c1ccc([N+](=O)[O-])o1)C2=O (stereo unspecified)	Hck Nef HTS 50 | Hck Nef conf inactive
CC(C)N1CC(O)=C(c2nc3ccccc3[nH]2)C1=N	Hck Nef HTS 56 | Hck Nef conf active
COc1ccc(-c2cc(=O)oc3cc(OCC(=O)c4cccc([N+](=O)[O-])c4)ccc23)cc1	Hck Nef HTS 80 | Hck Nef conf inactive
COc1ccc(NC(=O)CN2CCC(C(=O)c3ccc(C)cc3)CC2)cc1OC	none (no result: Arbovirus inh, Hck Nef HTS, p97 inhibitor)
COc1ccc(-c2nc3cnccn3c2NC2CCCC2)cc1O	none (no result: Arbovirus inh, Hck Nef HTS, PGE2 EP2 inh, p97 inhibitor)
COc1ccc(C)cc1NS(=O)(=O)c1ccc2c(c1)OCCO2	none (no result: Arbovirus inh, Hck Nef HTS, p97 inhibitor)
CCOP(=O)(O)c1ccccc1OCCOCCOc1ccccc1P(=O)(O)OCC	Hck Nef HTS 94 | Hck Nef conf inactive
Cc1cc(C)c(S(=O)(=O)c2ccccc2)c(OC(=O)c2c(F)cccc2F)n1	none
CCOc1ccc(NC(=O)c2sc(NC(=O)c3ccccc3Cl)c(C(=O)OC)c2C)cc1	none (no result: Arbovirus inh, Hck Nef HTS, p97 inhibitor)
Cc1ccc(Oc2ccc(C(F)(F)F)cc2[N+](=O)[O-])c([N+](=O)[O-])n1	Hck Nef HTS 52 (no result: Arbovirus inh) | Hck Nef conf inactive
O=C(CCc1ccc(O)cc1)N/N=C/c1coc2ccccc2c1=O	Hck Nef HTS 67 (no result: Arbovirus inh) | Hck Nef conf active
CCOC(=O)N1CCN(C(=O)c2ccc3c(=O)n(-c4ccc(F)cc4)c(=S)[nH]c3c2)CC1	Hck Nef HTS 53 | Hck Nef conf inactive
COc1ccc([C@@H]2C[C@H](C(=O)NC(C)(C)CO)N(C)S(=O)(=O)N2)cc1OC	none (no result: Arbovirus inh, Hck Nef HTS, PGE2 EP2 inh, p97 inhibitor)
C/C(N[O-])=C(\C)[N+]([O-])=[Fe].CC(=N\[O-])/C(C)=N/[O-].[NH2-].c1c[nH+]c[n-]1	PGE2 EP2 inh 44 (no result: Arbovirus inh, Hck Nef HTS, p97 inhibitor)
O=C(Nc1ccc2oc(-c3cccnc3)nc2c1)c1ccco1	none
Cc1cc(C)c2nc(-c3ccccn3)cc(C(=O)Nc3ccc(S(=O)(=O)Nc4onc(C)c4C)cc3)c2c1	Hck Nef HTS 71 | Hck Nef conf active
COc1cccc(Cn2c3cc(C)sc3c3cnn(CC(=O)OC(C)C)c(=O)c32)c1	none (no result: Arbovirus inh, Hck Nef HTS, PGE2 EP2 inh, p97 inhibitor)
CCOC(=O)N1CCc2c(sc3nc4n(c(=O)c23)N=C(c2ccc(OC)cc2)CS4)C1	Hck Nef HTS 77 (no result: Arbovirus inh) | Hck Nef conf active
COCC(C)OC(=O)/C(C#N)=C\c1coc2ccc(C)cc2c1=O (stereo unspecified)	Hck Nef HTS 98 | Hck Nef conf active
COc1ccc(NC(=S)N2CCN(CCN3C(=O)c4cccc5cccc(c45)C3=O)CC2)cc1	Hck Nef HTS 129 | Hck Nef conf inactive
